According to publication PMC4336329 (PLoS ONE, 2015):
Among all 310,000 compounds or so, about 14,000 (4.5%) showed an effect of 50% or more. Effects have a minus sign here. This is one part of a sample in which strong results are shown more often than they occur.

target: human ether-à-go-go-related gene (hERG) potassium channel (human, UniProt Q12809); assay: primary screen, population patch clamp on CHO cells stably expressing hERG; higher = less effect of the substance
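Also: peak tail current of the secondary pulse compared with the same well before compound.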

human ether-à-go-go-related gene (hERG) potassium channel, sequence (Q12809 whole entry, looked up): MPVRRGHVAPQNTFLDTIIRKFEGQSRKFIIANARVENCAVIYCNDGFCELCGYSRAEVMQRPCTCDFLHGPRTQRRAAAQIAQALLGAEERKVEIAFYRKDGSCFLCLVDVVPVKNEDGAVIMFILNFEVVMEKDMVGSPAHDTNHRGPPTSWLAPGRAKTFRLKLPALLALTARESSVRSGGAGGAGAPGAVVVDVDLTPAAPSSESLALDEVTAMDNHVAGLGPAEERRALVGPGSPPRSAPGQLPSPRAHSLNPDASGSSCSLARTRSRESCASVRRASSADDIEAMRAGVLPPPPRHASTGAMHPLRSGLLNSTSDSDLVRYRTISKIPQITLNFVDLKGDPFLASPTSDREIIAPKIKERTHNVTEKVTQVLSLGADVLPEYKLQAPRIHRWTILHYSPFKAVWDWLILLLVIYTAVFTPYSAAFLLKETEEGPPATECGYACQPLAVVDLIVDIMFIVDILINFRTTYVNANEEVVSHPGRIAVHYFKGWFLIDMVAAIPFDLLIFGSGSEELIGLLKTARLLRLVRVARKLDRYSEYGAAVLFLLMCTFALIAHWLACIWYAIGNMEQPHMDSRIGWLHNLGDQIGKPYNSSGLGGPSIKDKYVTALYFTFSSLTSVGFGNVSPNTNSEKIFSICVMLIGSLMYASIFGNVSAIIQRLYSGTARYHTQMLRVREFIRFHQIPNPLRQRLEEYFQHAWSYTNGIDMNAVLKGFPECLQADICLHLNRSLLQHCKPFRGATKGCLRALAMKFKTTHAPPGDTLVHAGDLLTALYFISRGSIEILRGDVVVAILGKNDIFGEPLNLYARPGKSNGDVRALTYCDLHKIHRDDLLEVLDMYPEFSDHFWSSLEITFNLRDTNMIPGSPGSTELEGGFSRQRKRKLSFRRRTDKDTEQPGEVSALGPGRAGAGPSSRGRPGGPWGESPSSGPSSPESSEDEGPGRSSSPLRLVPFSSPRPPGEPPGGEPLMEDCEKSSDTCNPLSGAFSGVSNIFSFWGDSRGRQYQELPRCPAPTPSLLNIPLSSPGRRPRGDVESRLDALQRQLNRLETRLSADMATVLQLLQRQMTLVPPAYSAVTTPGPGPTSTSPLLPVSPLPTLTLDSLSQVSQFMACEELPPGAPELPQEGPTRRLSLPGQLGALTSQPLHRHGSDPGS

First: CCN(CC)S(=O)(=O)c1ccc(C(=O)NCc2nnc(SCC(=O)OC)n2C)cc1
Second: CC12CCC(C(=O)NNC(=O)c3ccc(F)cc3)(OC1=O)C2(C)C (stereo not drawn)
The “hERG current change (%, negative = inhibition) at 10uM” value of the first is lower: -1.87% for the first, 24.6% for the second.

Going from O=C(NC1CCN(C(=O)Nc2cccc(Cl)c2)CC1)C1CCCCC1 to O=C(Nc1cccc(Cl)c1)C1CCCCC1, the “hERG current change (%, negative = inhibition) at 10uM” value falls from 13.1% to -9.14%.

Going from O=C(Nc1cccc(F)c1)C1CCCCC1 to CS(=O)(=O)N1CCC(C(=O)Nc2cccc(F)c2)CC1, the “hERG current change (%, negative = inhibition) at 10uM” value rises from -9.22% to 15.2%.

Compared with Cl.O=C(Nc1cccc(Cl)c1)NC1CCN(C2CCCCC2)C1 (stereo not drawn), O=C(Nc1cccc(Cl)c1)NC1CCCCC1 is higher in “hERG current change (%, negative = inhibition) at 10uM” value: -56.6% for the first, 8.14% for the second.

Compared with O=C(Nc1cccc(F)c1)C1CCN(C(=O)c2ccccc2Cl)CC1, O=C(Nc1cccc(F)c1)C1CCN(C(=O)Cc2ccccc2)CC1 is higher in “hERG current change (%, negative = inhibition) at 10uM” value: -8.66% for the first, -7.55% for the second.

Going from O=C(Nc1cccc(-c2cccc(F)c2)c1)C1CCN(C2CCC2)CC1 to O=C(Nc1cccc(-c2cccc(Cl)c2)c1)C1CCN(C2CCC2)CC1, the “hERG current change (%, negative = inhibition) at 10uM” value falls from -71.5% to -73.7%.

First: CS(=O)(=O)N1CCC(C(=O)Nc2cccc(Cl)c2)CC1
Second: CCS(=O)(=O)N1CCC(C(=O)Oc2ccccc2OC)CC1
The “hERG current change (%, negative = inhibition) at 10uM” value of the first is lower: 2.18% for the first, 18.5% for the second.

Going from O=C(Nc1cccc(-c2cccc(F)c2)c1)C1CCN(C2CCOCC2)CC1 to CC(=O)Nc1ccc(NC(=O)c2c(-c3ccccc3Cl)noc2C)cc1, the “hERG current change (%, negative = inhibition) at 10uM” value rises from -75% to 5.89%.

Going from COc1ccc(C(=O)N(c2ccc(C)cc2)C2C=CS(=O)(=O)C2)cc1OC (stereo not drawn) to COc1ccc(CCNc2nc(=O)[nH]nc2C)cc1OC, the “hERG current change (%, negative = inhibition) at 10uM” value falls from 9.79% to 2.35%.

Going from CC(=O)N1CCN(Cc2ccc(Br)s2)CC1 to Cc1ccc(-c2nnc(CCC(=O)NCC3C4CC5CC(C4)CC3C5)o2)s1 (stereo not drawn), the “hERG current change (%, negative = inhibition) at 10uM” value falls from -2.46% to -6.1%.

First: C#CCOCCOCCOCCNc1nc(N2CCN(C(=O)CCCCCCCCCCNC(=O)Cn3cc(C[C@@H](C)O)nn3)CC2)nc(N2CCN(C(=O)CCCCCCCCCCNC(=O)[C@@H](CCSC)n3cc(CCO)nn3)CC2)n1
Second: CC(C)Nc1nnc(SCC(=O)Nc2ccc3c(c2)C(=O)c2ccccc2C3=O)s1
The “hERG current change (%, negative = inhibition) at 10uM” value of the first is higher: 10.1% for the first, -2.55% for the second.

Compared with O=C(COC(=O)/C=C/c1ccc([N+](=O)[O-])cc1)NCc1ccccc1, CCOc1ccc(NC(=O)c2ccc(-c3csc(C)n3)cc2)cc1 is higher in “hERG current change (%, negative = inhibition) at 10uM” value: 2.07% for the first, 16.5% for the second.
